“And” between values parts separate entries of the source, which are not always exact repeats. Identical values can stand only once. Inconclusive results are not listed. Where a call stands in place of a potency, no number is given. The source made the active and inactive calls. Unless noted, the call rests on the fitted dose curve; in most records, active means well fitted curve in the direction sought with a large enough effect in the repeat runs; inconclusive means weak or mixed curves; inactive means no such curve, though single readings can be large; an effect the other way counts as inactive or inconclusive.
What was measured:
[1] = qHTS assay for small molecule agonists of the p53 signaling pathway (AID 651631; calls by dose curve; further: potency means the concentration at half of the fitted maximal effect; nearly all actives have a fitted effect of over 15% in size)
How it was run: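 Testing took place in human colorectal HCT-116 cells with stable p53RE-driven beta-lactamase. After 16 h of compound exposure at 37 °C, a FRET substrate was added and fluorescence recorded 2 h later.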

[2] = qHTS assay for small molecule agonists of the p53 signaling pathway - cell viability (AID 651633; calls by dose curve; further: nearly all actives have a fitted effect of over 30% in size; further: potency means the concentration at half of the fitted maximal effect)
How it was run: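 p53RE-bla cells, seeded at 4,000 per well and rested 5 h at 37 C/5% CO2, received compounds in DMSO for 16 h at 37 C. CellTiter-Glo was then added, and luminescence was read after 30 min at room temperature to gauge cytotoxicity.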

[3] = qHTS assay for small molecule disruptors of the mitochondrial membrane potential - cell viability (AID 720634; calls by dose curve; further: nearly all actives have a fitted effect of over 20% in size; further: potency means the concentration at half of the fitted maximal effect)
How it was run: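 HepG2, 1 hr compound, 37 C. ATP luminescence via CellTiter-Glo, 30 min RT, same well as m-MPI.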

[4] = qHTS assay to test for compound auto fluorescence at 590 nm (red) in HepG2 cells (AID 720674)
How it was run: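 Compound auto-fluorescence is scored relative to Rose Bengal sodium, measured at 540/590 nm in live HepG2 cultures after 1 hr compound contact (37 C, 5% CO2).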

[5] = qHTS assay to test for compound auto fluorescence at 460 nm (blue) in HEK293 cells (AID 720678)
How it was run: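 Cells were seeded and left to adhere for 4-5 hr at 37C. Compounds were then pin-transferred. After an overnight incubation at 37C under 5% CO2, intrinsic fluorescence at 405/460 nm was measured and referenced to triamterene.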

[6] = qHTS assay to test for compound auto fluorescence at 535 nm (green) in HEK293 cells (AID 720680)
[7] = qHTS assay to test for compound auto fluorescence at 460 nm (blue) in HEK293 cell free culture (AID 720681)
How it was run: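 Test compounds were pinned into cell-free culture medium (DMEM with 10% FBS) and fluorescence was read directly at Ex/Em 405/460 nm. Signals were expressed as fluorescence equivalents of triamterene, with DMSO vehicle as control.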

[8] = qHTS assay to test for compound auto fluorescence at 535 nm (green) in HEK293 cell free culture (AID 720682)
How it was run: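 DMEM + 10% FBS, cell-free; cpd or DMSO pinned in; Ex485/Em535 read; output as fluorescein-equivalent signal.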

[9] = qHTS assay to test for compound auto fluorescence at 590 nm (red) in HEK293 cell free culture (AID 720683)
How it was run: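 Tox21 10K library compounds were pinned into cell-free DMEM with 10% FBS and fluorescence was read at excitation 540 nm. Activity is expressed as Rose Bengal sodium equivalency.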

[10] = qHTS assay to test for compound auto fluorescence at 590 nm (red) in HepG2 cell free culture (AID 720684)
How it was run: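 Measured in medium alone (MEM containing 10% FBS) following pintool addition of compound; emission at 590 nm with 540 nm excitation, referenced to Rose Bengal sodium.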

[11] = qHTS assay to test for compound auto fluorescence at 460 nm (blue) in HepG2 cell free culture (AID 720685)
How it was run: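 Compound (23 nL) or DMSO pinned into cell-free MEM with 10% FBS; blue fluorescence read at 405/460 nm excitation/emission, expressed as auto-fluorescence equivalency to triamterene.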

[12] = qHTS assay to test for compound auto fluorescence at 535 nm (green) in HepG2 cell free culture (AID 720686)
[13] = qHTS assay to test for compound auto fluorescence at 460 nm (blue) in HepG2 cells (AID 720687)
How it was run: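 Cells (2,000/well in MEM with 10% FBS) attached overnight at 37 C, then were exposed to compound or DMSO for 1 hr at 37 C, 5% CO2. Fluorescence read at Ex/Em 405/460 nm, expressed as triamterene-equivalent signal.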

[14] = qHTS assay for small molecules that induce genotoxicity in human embryonic kidney cells expressing luciferase-tagged ATAD5 (AID 651632); further: nearly all actives have a fitted effect of over 15% in size
How it was run: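 Luminescent reporter readout, HEK293T ATAD5-luc line: 16 hr drug exposure (37C, 5% CO2) followed by Amplite, 30 min RT.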

[15] = qHTS assay for small molecules that induce genotoxicity in human embryonic kidney cells expressing luciferase-tagged ATAD5 - cell viability (AID 651634; calls by dose curve; further: nearly all actives have a fitted effect of over 25% in size; further: potency means the concentration at half of the fitted maximal effect)
How it was run: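 Viability read: CellTiter-Fluor fluorescence, 30 min at 37C. Cells: HEK293T, luciferase-tagged ATAD5. Exposure: 15.5 hr, 37C, 5% CO2, compound or DMSO vehicle.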

[16] = qHTS assay for small molecule disruptors of the mitochondrial membrane potential (AID 720635); further: potency means the concentration at half of the fitted maximal effect
How it was run: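 HepG2 cells (2,000/well) attached overnight at 37C, then took compound for 1 hr at 37C, 5% CO2. Mito-MPS dye was added for 30 min; fluorescence was read at 490/535 nm (monomers) and 540/590 nm (aggregates).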

[17] = qHTS assay to test for compound auto fluorescence at 535 nm (green) in HepG2 cells (AID 720675)
[18] = qHTS assay to test for compound auto fluorescence at 590 nm (red) in HEK293 cells (AID 720679)
How it was run: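 Each well held 2,000 HEK293 cells in medium containing 10% dialyzed FBS. Following 4-5 hr attachment at 37C, 23 nL test compound or DMSO was added; plates sat overnight, and red fluorescence (540/590nm) was recorded.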

| Compound | Potency [1] | Potency [2] | Potency [3] | outcome [4] | Potency [5] | outcome [6] | Potency [7] | outcome [8] | outcome [9] | outcome [10] | Potency [11] | Potency [12] | Potency [13] | Potency [14] | Potency [15] | Potency [16] | Potency [17] | outcome [18] |
| --- | --- | --- | --- | --- | --- | --- | --- | --- | --- | --- | --- | --- | --- | --- | --- | --- | --- | --- |
| BrCC(Br)(Br)Br | 7.11 µM (active) | inactive | inactive | inactive | inactive | inactive | inactive | inactive | inactive | inactive | inactive | inactive | inactive |  |  |  |  |  |
| CCCCCCC[CH2][Sn]([Cl])([Cl])[CH2]CCCCCCC |  | 15.3 µM (active) | inactive | inactive | inactive | inactive | inactive | inactive | inactive | inactive | inactive | inactive | inactive | inactive | inactive | 48.5 µM (active) | inactive | inactive |
| c1ccc(N=NNc2ccccc2)cc1 |  | inactive | 56.4 µM (active) | inactive | inactive | inactive | inactive | inactive |  | inactive | inactive | inactive | inactive | inactive | 5.45 µM (active) | 7.1 µM (active) and 5.45 µM (active) | inactive | inactive |
| CC(=O)[O][Pb]([c]1ccccc1)([c]1ccccc1)[c]1ccccc1 |  | 2.73 µM (active) | 30.6 µM (active) | inactive | inactive | inactive | inactive | inactive | inactive | inactive | inactive | inactive | inactive | inactive | 0.686 µM (active) | 1.09 µM (active) | inactive | inactive |
